The record followed here is PubChem BioAssay (EPA / NIEHS).

Results filed as inconclusive are left out. Activity calls are given as the source filed them. Rule for the calls: active = hit-call score of the fitted dose curve at least 0.9, where 1 is the maximum; inconclusive = response in the unintended direction; inactive = score below 0.9.

Sequence of human Thyroid Receptor alpha (THRa1), THRA (gene 7067) (P10827 whole entry, looked up, the tested form may be a part): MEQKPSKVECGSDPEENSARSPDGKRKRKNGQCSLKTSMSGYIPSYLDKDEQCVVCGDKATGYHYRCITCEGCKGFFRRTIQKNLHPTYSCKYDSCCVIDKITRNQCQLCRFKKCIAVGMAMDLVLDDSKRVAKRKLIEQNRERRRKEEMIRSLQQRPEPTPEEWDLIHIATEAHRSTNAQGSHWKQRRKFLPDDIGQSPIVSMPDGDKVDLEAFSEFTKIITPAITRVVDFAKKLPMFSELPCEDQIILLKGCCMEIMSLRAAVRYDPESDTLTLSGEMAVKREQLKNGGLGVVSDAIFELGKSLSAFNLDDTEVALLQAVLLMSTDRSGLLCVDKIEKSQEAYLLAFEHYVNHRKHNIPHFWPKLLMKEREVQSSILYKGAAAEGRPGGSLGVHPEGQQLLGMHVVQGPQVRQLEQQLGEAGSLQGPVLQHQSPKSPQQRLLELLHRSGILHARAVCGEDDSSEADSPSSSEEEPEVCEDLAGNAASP

One test deals with human Thyroid Receptor alpha (THRa1), THRA (gene 7067) (UniProt P10827). Nature of the test: ATG_THRa1_TRANS: Attagene TRANS-FACTORIAL HepG2 Assay for human Thyroid Receptor alpha (THRa1) (AID 2283014). In a few lines:
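First, HepG2 cells receive multiple GAL4-UAS reporter units and the chimeric receptor. They are then dosed for 24 h, after which RNA is reverse-transcribed, amplified, labelled, HpaI-cut and sized by capillary electrophoresis; gain relative to DMSO is scored.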
In the case of `CCCC(C)=O`, the outcome was inactive.

Regarding `C/C=C(\C)C(=O)OCCc1ccccc1`, the result was inactive.

Take `CN(C)C(=S)SC(=S)N(C)C`: the outcome was inactive.

Consider `C[N+](C)(C)CCCCCC[N+](C)(C)C`, for which the outcome was inactive.

The target of another test is human Vitamin D Receptor (VDR), VDR (gene 7421) (UniProt P11473). Nature of the test: ATG_VDR_TRANS: Attagene TRANS-FACTORIAL HepG2 Assay for human Vitamin D Receptor (VDR) (AID 2283022). Put shortly: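 Fluorescence of labelled reporter cDNA fragments, resolved by capillary electrophoresis, gives mRNA induction after 24 h treatment of HepG2 cells carrying transfected Gal4-fusion reporter units. Activity is fitted in the positive direction with DMSO as baseline.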
Sequence of human Vitamin D Receptor (VDR), VDR (gene 7421) (P11473 whole entry, looked up, the tested form may be a part): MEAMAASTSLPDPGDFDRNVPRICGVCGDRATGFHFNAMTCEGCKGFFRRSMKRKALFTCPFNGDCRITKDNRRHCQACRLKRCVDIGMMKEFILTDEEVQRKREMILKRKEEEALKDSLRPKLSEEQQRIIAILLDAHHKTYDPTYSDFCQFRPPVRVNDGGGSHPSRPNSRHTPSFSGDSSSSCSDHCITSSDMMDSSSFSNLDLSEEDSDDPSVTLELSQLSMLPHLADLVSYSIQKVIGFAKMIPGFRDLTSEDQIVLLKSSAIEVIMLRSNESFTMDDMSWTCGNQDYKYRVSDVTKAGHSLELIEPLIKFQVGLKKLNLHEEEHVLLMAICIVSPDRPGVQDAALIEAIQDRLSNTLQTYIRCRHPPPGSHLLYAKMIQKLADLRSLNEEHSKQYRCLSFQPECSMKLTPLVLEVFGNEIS
In the case of `OCCOCCN1CCN(C2=Nc3ccccc3Sc3ccccc32)CC1`, the call was inactive.

With `Nc1ccc(Cl)c([N+](=O)[O-])c1`, the compound was classed as inactive.

As to `FC(F)(F)COCC(F)(F)F`, the compound was called inactive.

On to `CCCC[O][Al]([O]CCCC)[O]CCCC`, for which the call was inactive.

On to `CN1CCOCC1`, for which the compound was classed as inactive.

With `CCCN(CCC)S(=O)(=O)c1ccc(C(=O)O)cc1`, the compound was classed as inactive.

As for `CCCCCC(=O)CC`, the compound was classed as inactive.

For `COCCOCCOCCO`, the result was inactive.

On to `CC(C)OCCO`, for which the compound was called inactive.

Turning to `COc1cc(C(C)C)ccc1C`, the result was inactive.

Consider `CCCCCc1ccco1`, for which the compound was classed as inactive.

Take `CC(C)(C)OC(=O)c1ccc(O)cc1`: the compound was classed as inactive.

Take `O=C1OC(=O)c2c(Br)c(Br)c(Br)c(Br)c21`: the result was inactive.

In the case of `CN(C)C(=S)SC(=S)N(C)C`, the call was inactive.

For the compound `C=C1CC[C@H](O)C/C1=C/C=C1\CCC[C@]2(C)[C@@H]([C@H](C)/C=C/[C@H](C)C(C)C)CC[C@@H]12`, the half-maximal activity concentration (AC50) was 3.98 µM (active).

For `CC(=O)C(C)O` (centres undefined), the compound was classed as inactive.

For the compound `Cc1ccc(N)c(S(=O)(=O)O)c1`, the outcome was inactive.

With `CCCCCCCCN1CCCC1=O`, the outcome was inactive.

On to `CC(=O)O[C@@H]1CC2CCC1(C)C2(C)C` (some centres undefined), for which the call was inactive.

As for `C=CCN(CC=C)CC=C`, the call was inactive.

A word on the AC50: it is the concentration giving half of the maximal activity seen.
